Assay outcomes from PubChem.
USP30 inh: human USP30 deubiquitinase inhibition. 47,000 tested, 5.3% active. purified USP30, Ub-rhodamine cleavage fluorescence. inhibition, % at 25 µM
Target sequence (Q70CQ3 whole entry, looked up): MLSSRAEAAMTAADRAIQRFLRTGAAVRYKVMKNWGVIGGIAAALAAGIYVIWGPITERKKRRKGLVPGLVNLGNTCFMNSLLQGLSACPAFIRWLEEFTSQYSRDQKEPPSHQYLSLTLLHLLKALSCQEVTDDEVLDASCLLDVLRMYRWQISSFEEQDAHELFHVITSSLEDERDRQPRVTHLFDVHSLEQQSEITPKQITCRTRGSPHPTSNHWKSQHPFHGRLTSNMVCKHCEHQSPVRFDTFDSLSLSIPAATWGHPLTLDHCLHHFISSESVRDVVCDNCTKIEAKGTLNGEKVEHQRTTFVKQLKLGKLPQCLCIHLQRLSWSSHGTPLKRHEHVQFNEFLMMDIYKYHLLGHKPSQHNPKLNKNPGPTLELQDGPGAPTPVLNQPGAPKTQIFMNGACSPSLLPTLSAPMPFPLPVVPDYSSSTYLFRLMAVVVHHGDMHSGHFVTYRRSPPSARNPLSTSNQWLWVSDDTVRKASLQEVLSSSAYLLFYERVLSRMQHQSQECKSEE
USP17 block: blocks human USP17 ubiquitin-rhodamine cleavage; A8MUK1; purified USP17, Ub-rhodamine cleavage fluorescence, 3 h; inhibition, % at 50 µM; 47,000 tested, 6.5% active; AID 1645855
The depositor's hits bear a star; i = inactive; . = no result given. Only some compounds are listed: those with a hit (about 9.6% of all), similar ones and a draw of the others. No stated cut-off is given here; in the data, active means inhibition above about 30%; inactive means the rest.

SMILES | USP30 inh | USP17 block
CC(=O)N1CCC(c2nc3ccc(Nc4cccc(F)c4)cn3n2)CC1 | 6 | -2
CC(C)(C)c1nnc(NC(=O)C(=O)c2c[nH]c3ccccc23)s1 | -10 | 8
CCCCc1nc(SCC(=O)N2CCc3ccccc32)c2c(=O)n(C)c(=O)n(C)c2n1 | -54 | -2
c1ccc(Cn2ncc3c(SCc4nc5ccccc5[nH]4)ncnc32)cc1 | 47* | -11
Cc1nc(SCC(=O)Nc2cc(Cl)ccc2C)c2oc3ccccc3c2n1 | 53* | 26
Cc1ccc2nc(CCc3ccc(NS(=O)(=O)c4cccc(Cl)c4)cc3)[nH]c2c1 | 0 | 12
O=C(NC(Cc1ccccc1)c1nc2ccccc2[nH]1)c1ccccn1 (stereo not drawn) | -11 | -16
CC(=O)N1CCc2cc(Br)cc(S(=O)(=O)NCc3ccc(F)cc3)c21 | -8 | -23
COc1ccc(C(=O)Nc2ccc3c(c2)OCCCO3)cn1 | 4 | 0
COc1cccc(C(=O)NC2=NC(c3cccc(F)c3)CC(=O)N2)c1 (stereo not drawn) | -38 | -17
O=C(CC1C(=O)N(Cc2ccccn2)c2nc3ccccc3n21)Nc1cccc2ccccc12 (stereo not drawn) | -54 | -2
COc1ccc(Cl)cc1NC(=O)CN1C(=O)CC(c2ccccc2)S(=O)(=O)c2ccccc21 (stereo not drawn) | 11 | 12
Cc1nnc(SC(C)C(=O)Nc2ccc3[nH]c(=O)[nH]c3c2)n1Cc1ccccc1 (stereo not drawn) | -27 | -6
Cc1cccc(-n2nc(C)c3c2NC(=O)CC3C(=O)c2cc3ccccc3o2)c1 (stereo not drawn) | 3 | 70*
O=C(Cn1cnc2ccccc21)N1CCc2ccccc21 | -8 | 34*
O=C(Cn1c(=O)n(Cc2ccc(C(=O)NCc3ccco3)cc2)c(=O)c2ccccc21)Nc1ccc2c(c1)OCCO2 | 48* | 81*
Cc1ccc(S(=O)(=O)N2CCN3C(=O)[C@@H](Cc4ccccc4)N(C)C(=O)[C@@H]3C2)cc1 | 31* | 18
Cc1ccc(-c2cnc(C3CC3)o2)cc1S(=O)(=O)Nc1ccc(F)c(Cl)c1 | 2 | 66*
O=C1CC(c2ccco2)Cc2nc(NCc3ccco3)ncc21 (stereo not drawn) | -113 | 34*
O=C1COc2ccccc2C/C=C/CC2(CCN(C(=O)c3cccnc3)CC2)CN1 | 21 | 0
COc1cc(O)cc2c1C(=O)OC(C)CCCC(O)CCC2 (stereo not drawn) | -18 | -10
N#Cc1ccc(C(=O)N(CCc2ccccc2)c2nc3ccccc3s2)cc1 | -13 | -2
c1ccc2c(c1)nc1nccc(-c3ccc(-n4cncn4)cc3)n12 | -1 | 15
Cc1ccccc1CN1CCN(CC(=O)Nc2cccc(C)c2C)S1(=O)=O | 12 | 0
Cc1ccc(Cn2cc(SCC(=O)Nc3ccc(F)cc3F)c3ccccc32)cc1 | 22 | 32*
SMILES | USP30 inh | USP17 block
CCc1cc(C2CCCN2C(=O)C23CC4CC(CC(C4)C2)C3)on1 (stereo not drawn) | 15 | 5
Cc1ccc(CNC(=O)c2cnc(N3CCN(C)CC3)nc2C)o1 | -106 | -33
CC(C)NC(=O)C1CCN(c2nc3ccc(-c4cncnc4)nc3s2)CC1 | -34 | 0
Cc1ccccc1C(=O)Nc1cc(=O)[nH]c2nc(Cc3ccccc3)nn12 | -91 | 1
Cc1sc2nc(C)n(C3CCN(CC(=O)NCC4CC4)CC3)c(=O)c2c1C | -1 | -4
Cc1ccc(NCc2cc3c(-c4cccc(F)c4)nn(-c4ccccc4)c3[nH]c2=O)cc1C | -349 | -88
Cc1cccn2c(=O)c3cc(C#N)c(=O)n(-c4cccc(C(F)(F)F)c4)c3nc12 | -387 | -88
CCOC(=O)c1noc2ncn(Cc3nc(-c4ccc(C)cc4)oc3C)c(=O)c12 | 35* | 31*
NS(=O)(=O)c1ccc(NC(=O)c2ccc3ncsc3c2)cc1 | 3 | 17
O=C(c1ccccc1)N(Cc1ccncc1)c1nc2ccc(Cl)cc2s1 | 4 | 11
Cc1cncc(C2CCCN2C(=O)c2ccc3nc(C)[nH]c3c2)n1 (stereo not drawn) | -8 | .
Cc1ccc(S(=O)(=O)c2nnn3c2nc(Nc2cccc(C)c2C)c2ccccc23)cc1 | 30 | 22
Cc1cc(C)cc(Nc2nc3ccncc3n(Cc3ccccc3)c2=O)c1 | 17 | 23
CCc1ccccc1NC(=O)CSc1nnc(-c2ccccn2)n1-c1ccc(C)cc1 | 35* | 2
O=C(Cn1c(=O)n(-c2ccccc2)c(=O)c2ccc(C(=O)NCc3ccc4c(c3)OCO4)cc21)NCCC1=CCCCC1 | 56* | 33*
CN(Cc1ccccc1)S(=O)(=O)c1ccc(S(=O)(=O)N2CCN(C(=O)c3cccnc3)CC2)cc1 | 74* | 23
CN(C)C(=O)CSc1nnc(-c2cccc(Cl)c2)n1-c1ccc(Cl)c(C(F)(F)F)c1 | 47* | 68*
CN(Cc1nc2ccccc2c(=O)[nH]1)C(=O)CCc1ccc2c(c1)OCO2 | 6 | -1
O=C(Nc1cccc(CO)c1)c1ccc(COc2ccc(Cl)cc2)cc1 | 21 | 14
CN(C(=O)CN1CCOC(Cn2cccn2)C1)C1(C#N)CCCCC1 (stereo not drawn) | -4 | 2
Cc1ccc(NC(=O)CSc2nc3c(cc2C#N)C(=O)CCC3)cc1 | 0 | 55*
Cc1ccc(-c2cc(C(=O)Nc3ccc(S(N)(=O)=O)cc3)[nH]n2)c(O)c1 | 32* | 39*
COc1ccc(NC(=O)CS(=O)c2ccc(Cl)c(Cl)c2)cc1 (stereo not drawn) | 47* | 5
Cc1ccc2cnn(CC(=O)N3CCc4ccccc43)c2c1 | 25 | 0
COc1ccc(-n2c(-c3ccccc3)cn3c(-c4ccccc4)c(-c4ccccc4)nc23)cc1 | 59* | 55*
SMILES | USP30 inh | USP17 block
CCCCC/C=C/c1c(O)cc(CC=C(C)C)c(O)c1C=O | -28 | 18
O=C(COc1ccc2c(c1)OCO2)Nc1ccc2c(c1)OCCO2 | -22 | -21
Cc1ccc(N2C(=O)c3ccccc3NC2(C)c2cc3ccccc3o2)cc1 (stereo not drawn) | 8 | 5
COc1ccc(-c2csc(C)n2)cc1S(=O)(=O)N1CCC2(CC1)OCCO2 | 9 | 0
O=C1CC(c2noc(-c3cccc(F)c3)n2)CN1Cc1ccccc1 (stereo not drawn) | -1 | .
CC(C)CC(=O)N1CCc2c(c(-c3nc(Cc4ccccc4)no3)nn2C)C1 | -75 | -11
O=C(Cc1cccs1)Nc1cc(F)c2nc(N3CCOCC3)ccc2c1 | -20 | 62*
COC(=O)c1sccc1NC(=O)c1cccs1 | 26 | 30*
NS(=O)(=O)c1ccc(NC(=O)CNCCc2ccc(F)cc2)cc1 | 18 | -11
CCOC(=O)c1cc2c(CSc3ccccc3)nn(C)c2s1 | 36* | 28
COc1ccc(NC(=O)CCC(=O)N(c2ccccc2)c2ccccc2)c(OC)c1 | 15 | 2
Cc1ccc(Cn2c(=O)c3c(nc(N4CCCCCC4)n3C)n(C)c2=O)cc1 | 9 | 7
Cc1cc(-c2nnc(C3CC3)o2)c(C)n1CC(=O)Nc1ccccc1 | . | 2
O=c1[nH]c2ccccc2cc1CN(Cc1ccco1)S(=O)(=O)c1ccc(F)cc1 | 51* | 36*
COc1ccc(C(NS(=O)(=O)c2ccc(S(=O)(=O)N3CCOCC3)cc2)c2ccccc2)cc1 (stereo not drawn) | 36* | 9
CN1CCN(c2ccc3ccc(C(=O)N4CCC(N(C)C)CC4)cn23)CC1 | -148 | -41
O=C(NCc1ccccc1)c1ccc2c(c1)NC(=O)C1CCC(=O)N21 (stereo not drawn) | 12 | 14
